Assay results reported in PubChem BioAssay (Tox21).
Records with an inconclusive call do not appear. Activity calls are given as the source filed them. Unless noted, calls follow the shape of the full dose curve.

System: not listed separately
Assay: qHTS assay to identify small molecule antagonists of the thyroid receptor (TR) signaling pathway (AID 743065; active = well fitted inhibition curve with a large enough effect in the repeat runs; also: nearly all actives have a fitted effect of over 55% in size; also: potency is read from the fitted curve at half-maximal effect)
Conditions: GH3.TRE-Luc, T3-stimulated luciferase inhibition, 23.5 h; series mostly up to 70.3 µM; activity, negative = inhibition: at the top concentration
Summary of the method: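 Antagonism measured as loss of luciferase signal in GH3 cells stably carrying a TRE-luciferase reporter, co-treated with compound and T3 (1 nM final) for 23.5 h at 37 C. Viability was read in the same well by CellTiter-Fluor.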
% is scaled to controls: 0 for no effect and ±100 for the full control effect.

SMILES	Potency	activity, negative = inhibition
Cc1ccc2c(c1)c1c3n2CCNC3CCC1 (centres undefined)	23.7 µM (active)	
O=C(O)c1ccccc1C(=O)Nc1ccc(S(=O)(=O)Nc2nccs2)cc1		6.51% (inactive)
C[C@H](CCC(=O)O)[C@H]1CC[C@H]2[C@@H]3[C@H](O)C[C@@H]4C[C@H](O)CC[C@]4(C)[C@H]3C[C@H](O)[C@]12C	inactive	
CC(CC(=O)O)CC(C)(C)C (centres undefined)		-6.89% (inactive)
CCCOCCOCCOCCO		17.7% (inactive)
COc1ccc(/C=N/NC(=O)c2ccncc2)cc1OC		18.1% (inactive)
C1=C\CC/C=C\CC/1		17.9% [at 95 µM] (inactive)
O=C(O)/C=C/c1ccccc1	inactive	
O=S(=O)(O)CCO		5.38% [at 95 µM] (inactive)
CCN(CCC#N)c1ccccc1		-0.988% (inactive)
CC(=O)OCCCc1ccccc1		3.18% (inactive)
COCC(=O)Nc1c(I)c(C(=O)NCC(O)CO)c(I)c(C(=O)N(C)CC(O)CO)c1I (centres undefined)		2.46% [at 32.5 µM] (inactive)
O=C(O)C(=O)Nc1cccc(-c2nn[nH]n2)c1		4.41% (inactive)
COCCOCCOCCOC		4.2% (inactive)
CN(C)CCOCCN(C)CCO		10.7% (inactive)
CCc1nccnc1C		8.64% (inactive)
SCCSCCS		12.9% (inactive)
C=C(C)C(=O)OCCCCCCOC(=O)C(=C)C		-17.1% (inactive)
Cc1ccccc1C(=O)N1CC/C(=N\OS(=O)(=O)O)c2ccc(Cl)cc21		4.19% (inactive)
CCCCCCCC/C=C\CCCCCCCC(=O)OC[C@@H](O)[C@H]1OC[C@H](O)[C@H]1O	inactive	
CCCCC(=O)N(C)C		-0.0979% (inactive)
CN(C)CCCNCCC#N		0.014% (inactive)
C=COCCOCCOC=C		3.08% (inactive)
Cc1ccc(S(=O)(=O)NC(=O)NC2CCCCCCC2)cc1		-0.0126% (inactive)
C[N+](C)(C)CC(O)CCl (centres undefined)		-10.9% [at 95 µM] (inactive)

System: thyroid hormone receptor (rat, GH3 cells)
Assay: qHTS assay to identify small molecule agonists of the thyroid receptor (TR) signaling pathway (AID 743066)
Conditions: GH3.TRE-Luc cells, TR agonist luciferase, 24 h; series mostly up to 83.9 µM; activation: at the top concentration

SMILES	activation	Potency
O=C(O)c1ccccc1C(=O)OCc1ccccc1	4.03% (inactive)	
O=C(O)c1ccccc1C(=O)Nc1ccc(S(=O)(=O)Nc2nccs2)cc1	0.725% (inactive)	
C[C@H](CCC(=O)O)[C@H]1CC[C@H]2[C@@H]3[C@H](O)C[C@@H]4C[C@H](O)CC[C@]4(C)[C@H]3C[C@H](O)[C@]12C		inactive
CC(CC(=O)O)CC(C)(C)C (centres undefined)	0.452% (inactive)	
CCCOCCOCCOCCO	2.05% (inactive)	
COc1ccc(/C=N/NC(=O)c2ccncc2)cc1OC	0.19% (inactive)	
C1=C\CC/C=C\CC/1	1.94% [at 95.2 µM] (inactive)	
O=C(O)/C=C/c1ccccc1		inactive
Cn1c(=O)c2c(ncn2CC2OCCO2)n(C)c1=O	1.92% (inactive)	
O=S(=O)(O)CCO	0.803% [at 95.2 µM] (inactive)	
CCN(CCC#N)c1ccccc1	0.292% (inactive)	
CC(=O)OCCCc1ccccc1	0.678% (inactive)	
CCCCCC(=O)OCC	-0.079% (inactive)	
COCC(=O)Nc1c(I)c(C(=O)NCC(O)CO)c(I)c(C(=O)N(C)CC(O)CO)c1I (centres undefined)	-0.213% [at 39.4 µM] (inactive)	
CCCCCCCCCOCC1CO1 (centres undefined)	0.0941% [at 95.2 µM] (inactive)	
O=C1NC2NC(=O)NC2N1 (centres undefined)	0.639% (inactive)	
COc1cc2c3cc1Oc1cc(ccc1O)C[C@@H]1c4c(cc(OC)c(O)c4Oc4ccc(cc4)C[C@@H]3N(C)CC2)CC[N+]1(C)C	-0.255% (inactive)	

SMILES	activation	Potency
O=C(O)C(=O)Nc1cccc(-c2nn[nH]n2)c1	0.439% (inactive)	
COCCOCCOCCOC	1.29% (inactive)	
CN(C)CCOCCN(C)CCO	1.32% (inactive)	
CCc1nccnc1C	0.469% (inactive)	
SCCSCCS	0.171% (inactive)	
C=C(C)C(=O)OCCCCCCOC(=O)C(=C)C	-1.95% (inactive)	
CC(=O)c1ccc(OCC(=O)N2CCCCC2)cc1	1.18% (inactive)	
Nc1cc(Cl)cc(S(=O)(=O)O)c1O	1.23% [at 95.2 µM] (inactive)	
Cc1ccccc1C(=O)N1CC/C(=N\OS(=O)(=O)O)c2ccc(Cl)cc21	0.772% (inactive)	
CCCCCCCC/C=C\CCCCCCCC(=O)OC[C@@H](O)[C@H]1OC[C@H](O)[C@H]1O		inactive
CCCCC(=O)N(C)C	0.719% (inactive)	
CN(C)CCCNCCC#N	1.38% (inactive)	
C=COCCOCCOC=C	0.252% (inactive)	
Cc1ccc(S(=O)(=O)NC(=O)NC2CCCCCCC2)cc1	0.285% (inactive)	
OC(CCN1CCCCC1)(c1ccccc1)c1ccccc1	-4.86% (inactive)	
C[N+](C)(C)CC(O)CCl (centres undefined)	-3.67% [at 95.2 µM] (inactive)	

Biological target: Estrogen receptor (Homo sapiens) (UniProt P03372)
Assay: qHTS assay to identify small molecule antagonists of the estrogen receptor alpha (ER-alpha) signaling pathway (AID 743069; active = well fitted curve in the direction sought with a large enough effect in the signal ratio in the repeat runs, not every such curve was filed as active; the % refers to the signal ratio)
Conditions: HEK293 ER-alpha-UAS-bla, beta-lactamase ratio, antagonist mode; series mostly up to 69.4 µM; activity, negative = inhibition: at the top concentration
Summary of the method: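 Fluorescence intensity from a beta-lactamase FRET substrate served as the read-out. Cells: HEK293 with stably integrated ER-alpha-UAS-bla reporter. Agonist 17beta-estradiol was co-added with compounds; incubation 18 hr at 37C, substrate 2 hr at room temperature.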

Chain of Estrogen receptor (Homo sapiens) (P03372 whole entry, looked up): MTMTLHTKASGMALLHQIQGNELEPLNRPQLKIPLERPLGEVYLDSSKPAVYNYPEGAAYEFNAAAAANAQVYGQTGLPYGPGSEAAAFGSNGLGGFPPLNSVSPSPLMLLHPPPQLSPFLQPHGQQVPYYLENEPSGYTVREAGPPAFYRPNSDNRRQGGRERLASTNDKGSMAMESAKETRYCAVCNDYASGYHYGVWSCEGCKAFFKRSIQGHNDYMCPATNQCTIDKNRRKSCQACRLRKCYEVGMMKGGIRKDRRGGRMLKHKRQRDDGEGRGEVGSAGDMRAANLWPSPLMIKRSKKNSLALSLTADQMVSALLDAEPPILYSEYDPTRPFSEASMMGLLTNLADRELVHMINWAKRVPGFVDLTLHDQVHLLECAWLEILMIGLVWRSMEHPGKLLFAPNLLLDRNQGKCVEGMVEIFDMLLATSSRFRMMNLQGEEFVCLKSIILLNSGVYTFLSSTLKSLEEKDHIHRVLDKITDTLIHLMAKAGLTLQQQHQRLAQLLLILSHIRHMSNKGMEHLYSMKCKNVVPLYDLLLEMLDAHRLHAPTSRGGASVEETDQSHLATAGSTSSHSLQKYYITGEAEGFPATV

SMILES	activity, negative = inhibition	Potency
O=C(O)c1ccccc1C(=O)OCc1ccccc1	8.06% (inactive)	
C[C@H](CCC(=O)O)[C@H]1CC[C@H]2[C@@H]3[C@H](O)C[C@@H]4C[C@H](O)CC[C@]4(C)[C@H]3C[C@H](O)[C@]12C		inactive
CC(CC(=O)O)CC(C)(C)C (centres undefined)	-11.2% (inactive)	
CCCOCCOCCOCCO	22.9% (inactive)	
COc1ccc(/C=N/NC(=O)c2ccncc2)cc1OC	7.05% (inactive)	
C1=C\CC/C=C\CC/1	4.69% [at 79.1 µM] (inactive)	
O=C(O)/C=C/c1ccccc1		inactive
Nc1ccc(S(=O)(=O)Nc2ccccn2)cc1	-3.47% [at 32.6 µM] (inactive)	
O=S(=O)(O)CCO	10.6% [at 79.1 µM] (inactive)	
CCN(CCC#N)c1ccccc1	11.6% (inactive)	
CCCCCC(=O)OCC	-20.5% (inactive)	
COCC(=O)Nc1c(I)c(C(=O)NCC(O)CO)c(I)c(C(=O)N(C)CC(O)CO)c1I (centres undefined)	-5.62% [at 32.6 µM] (inactive)	
CN(C)CCOCCN(C)CCO	-18% (inactive)	
CCc1nccnc1C	17.7% (inactive)	
CC(=O)c1ccc(OCC(=O)N2CCCCC2)cc1	-18.7% (inactive)	
Nc1cc(Cl)cc(S(=O)(=O)O)c1O	3.13% [at 79.1 µM] (inactive)	
Cc1ccccc1C(=O)N1CC/C(=N\OS(=O)(=O)O)c2ccc(Cl)cc21	-1.85% (inactive)	
CCCCCCCC/C=C\CCCCCCCC(=O)OC[C@@H](O)[C@H]1OC[C@H](O)[C@H]1O	-10.5% (inactive)	
CCCCC(=O)N(C)C	-3.05% (inactive)	
OC(CCN1CCCCC1)(c1ccccc1)c1ccccc1	-22.2% (inactive)	
C[N+](C)(C)CC(O)CCl (centres undefined)	4.64% [at 79.1 µM] (inactive)	
